# Test results taken from the supplement of paper PMC11732987, “Enantioselective OTUD7B fragment discovery through chemoproteomics screening and high-throughput optimisation” (Communications Chemistry, 2025).
# Biological target: T1, USP22 (UniProt Q9UPT9)
# T1 sequence (whole entry): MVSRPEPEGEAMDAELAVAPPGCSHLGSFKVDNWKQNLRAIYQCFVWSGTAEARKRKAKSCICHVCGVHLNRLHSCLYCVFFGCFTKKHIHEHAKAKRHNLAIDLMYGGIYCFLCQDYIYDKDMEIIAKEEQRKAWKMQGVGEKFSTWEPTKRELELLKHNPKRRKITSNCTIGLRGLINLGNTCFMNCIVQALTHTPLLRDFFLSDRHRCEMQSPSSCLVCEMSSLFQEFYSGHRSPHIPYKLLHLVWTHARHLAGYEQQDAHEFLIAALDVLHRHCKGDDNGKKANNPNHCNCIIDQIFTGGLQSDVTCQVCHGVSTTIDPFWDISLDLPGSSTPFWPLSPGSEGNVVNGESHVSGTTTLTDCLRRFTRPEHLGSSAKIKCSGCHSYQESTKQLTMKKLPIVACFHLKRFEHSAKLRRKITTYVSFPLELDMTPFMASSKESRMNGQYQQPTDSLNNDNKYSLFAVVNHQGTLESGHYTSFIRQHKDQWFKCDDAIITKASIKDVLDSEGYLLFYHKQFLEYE
# Experiment: log2 ratio of Biotin-Ahx-Ub-VS probe labelling (fragment/DMSO); higher = less target engagement (more negative = stronger competition), active = hit call of the paper (q ≤ 0.05, log2 ratio ≤ -1)
# Conditions: compound concentration: 200 uM; treatment time: 3 h
# Outline: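 HEK293T lysate (495 µg per sample, in Tris/CHAPS/IGEPAL buffer with protease inhibitors) was treated in triplicate with fragment at 200 µM or with DMSO for 3 h. It was then treated with Biotin-Ahx-Ub-VS (0.5 µM final) for 1 h. Labelled DUBs were NeutrAvidin-enriched, digested with LysC and trypsin, and run by diaPASEF LC-MS/MS. Spectronaut label-free quantities were global-median-normalised. Values are average log2 ratios fragment/DMSO by unpaired t-test, using proteins with ≥2 unique peptides.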
row,SMILES,log2 ratio of Biotin-Ahx-Ub-VS probe labelling
1,O=C(CCl)Nc1ccc(F)cc1Cl,-0.0369 (inactive)
2,O=C(CCl)Nc1cccc2ncccc12,0.19 (inactive)
3,O=C(CCl)NC(Cn1ccccc1=O)c1ccccc1 (centres undefined),0.298 (inactive)
4,Cc1n[nH]c(=O)c2c(NC(=O)CCl)oc(C)c12,-0.281 (inactive)
5,Cc1ccc(-c2nnc(C)[nH]2)c(NC(=O)CCl)c1,0.0459 (inactive)
6,Cc1ccc(C)c(Oc2ccc(CNC(=O)CCl)cn2)c1.Cl,-0.856 (inactive)
7,Cc1nc(CN2CCCN(C(=O)CCl)CC2)no1.Cl,0.125 (inactive)
8,N#Cc1ccc(CNC(=O)CCl)cc1,0.193 (inactive)
9,CC(C)n1nccc1NC(=O)CCl,0.134 (inactive)
10,CC(NC(=O)CCl)c1ccc2[nH]ncc2c1 (centres undefined),0.0735 (inactive)
11,Cl.O=C(CN1CCN(C(=O)CCl)CC1)Nc1ccc(F)cc1,0.179 (inactive)
12,CC(NC(=O)CCl)c1cnn(C2CC2)c1 (centres undefined),-0.22 (inactive)
13,NC(=O)C(Cc1ccccc1)NC(=O)CCl (centres undefined),-0.0897 (inactive)
14,O=C(CCl)NC1CCN(C(=O)C2CCCCC2)CC1,0.324 (inactive)
15,Cc1cc(Cl)ccc1NC(=O)CCl,-0.467 (inactive)
16,COc1ccc(Cl)cc1NC(=O)CCl,-0.388 (inactive)
17,O=C(CCl)Nc1nnc(CC(F)(F)F)o1,-0.0202 (inactive)

row,SMILES,log2 ratio of Biotin-Ahx-Ub-VS probe labelling
1,O=C(CCl)N(C1=CCCCC1)C1CC1,-0.481 (inactive)
2,Cc1ccc(CN(CCO)C(=O)CCl)cc1,-0.0829 (inactive)
3,CC(NC(=O)CCl)c1cccc2ccccc12 (centres undefined),-0.925 (inactive)
4,O=C(CCl)N1CCCCC12CCOCC2,-0.332 (inactive)
5,Cl.Cn1ncc2c1CCCC2NC(=O)CCl (centres undefined),0.202 (inactive)
6,COCC[C@@H](NC(=O)CCl)c1ccccc1,0.104 (inactive)
7,CN(C(=O)CCl)c1nc2ccccc2s1,-0.0338 (inactive)
8,O=C(CCl)N1CCC(C(=O)N2CCCCCC2)CC1,-0.145 (inactive)
9,O=C(CCl)N1CCOC2(CCC2)CC1,-0.382 (inactive)
10,O=C(CCl)NCCC1=CCCCC1,-0.0359 (inactive)
11,O=C(CCl)N(C1CCCC1)C1CCS(=O)(=O)C1 (centres undefined),0.236 (inactive)
12,Cc1noc(N2CCN(C(=O)CCl)CC2)n1.Cl,0.0656 (inactive)
13,COc1ccccc1C(C)NC(=O)CCl (centres undefined),-0.46 (inactive)
14,O=C(CCl)N(Cc1ccsc1)C1CC1,0.255 (inactive)
15,O=C(CCl)N1CCC(S(=O)(=O)c2ccc(F)cc2)CC1,0.191 (inactive)
16,Cc1nc(CN2CCN(C(=O)CCl)CC2)cs1,-0.169 (inactive)
17,O=C(CCl)N1CC2(CCOCC2)C1,0.0357 (inactive)
